# Measured values as given in PubChem BioAssay (NCATS).
# Values joined by “and” are separate entries in the source; they are usually repeats but may differ in a detail not shown here. Identical values can stand only once. Results filed as inconclusive are left out. Where a call stands in place of a potency, no number is given. Active and inactive are the calls of the source. Calls come from the whole dose curve; as a rule, active = well fitted curve in the direction sought with a large enough effect; inconclusive = small, poorly fitted or top-dose-only effect, or another doubt; inactive = no such curve, though single readings can be large; an effect the other way counts as inactive or inconclusive.
# Legend:
# [1] = system: Zika virus NS2B-NS3 protease (linked construct); experiment: Primary screen NINDS Rhodamine qHTS for Zika virus inhibitors (AID 1347160); note: nearly all actives have a fitted effect of over 55% in size
# Method in brief: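 Kinetic fluorescence (Ex 480 nm, Em 540 nm) over 15 min with 1.5 microM Rhodamine110 peptide and 25 nM linked protease.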
# [2] = biological target: Calcium and integrin-binding protein 1 (Homo sapiens) (UniProt Q99828); experiment: Primary qHTS for Identification of Calcium Integrin Binding Protein 1 (CIB1) Competitor (AID 1508620);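 note: GST tagged CIB1 binding a fluorescein labelled alphaIIb integrin peptide tracer; top concentration of the series differs between compounds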
# Method in brief: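 Fluorescence polarization competition: CIB1-GST (1 uM final) preincubated with compound 15 min at room temperature, then FITC-labeled alphaIIb peptide (100 nM final) added for another 15 min. Polarization read at Ex 480/Em 540.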
# [3] = biological target: Glutathione peroxidase 1 (Homo sapiens) (UniProt P07203); experiment: Primary qHTS Assay for Inhibitors of Recombinant Selenoprotein Glutathione Peroxidase 1 (GPX1) (AID 1845191); note: nearly all actives have a fitted effect of over 65% in size
# Method in brief: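 Recombinant GPX1 (10 nM final) was preincubated with compound for 30 min at room temperature, then reacted with 1 mM GSH, 0.5 mM CHP, 0.5 mM NADPH and 100 nM glutathione reductase; NADPH fluorescence (340/450 nm) was read at 0 and 15 min.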
# [4] = biological target: Phospholipid hydroperoxide glutathione peroxidase GPX4 (Homo sapiens) (UniProt P36969); experiment: Primary qHTS Assay for Inhibitors of Recombinant Selenoprotein Glutathione Peroxidase 4 (GPX4) (AID 1845192); conditions: outcome: dose series up to 50 µM unless noted; note: nearly all actives have a fitted effect of over 65% in size
# Method in brief: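 GR-coupled readout: 100 nM GR, 1 mM GSH, 0.5 mM NADPH; NADPH fluorescence (ex 340/em 450 nm) read at t=0 and after 15 min RT. GPX4 200 nM, preincubated 30 min with compound; substrate 0.5 mM CHP.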
# [5] = biological target: Luciferin 4-monooxygenase (Photinus pyralis) (UniProt P08659); experiment: Primary firefly luciferase (FLuc) qHTS assay for identification of artifact compounds. (AID 1845220); note: nearly all actives have a fitted effect of over 60% in size; note: potency is the fitted concentration of half-maximal effect
# Method in brief: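 In this counter-screen for luciferase artifacts, test compounds met substrate (10 uM each luciferin and ATP) before 10 nM enzyme started the reaction. Light output was measured 5 min later.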
# [6] = Primary fluorescence-based thiol-reactive (MSTI) qHTS assay for identification of artifact compounds. (AID 1845221); note: nearly all actives have a fitted effect of over 65% in size; note: potency is the fitted concentration of half-maximal effect
# Method in brief: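 First, 4 uM MSTI in 2% DMSO/PBS pH 7.4 was dispensed; next, compounds were added; then plates sat 1 h at room temperature without light. Finally, emission at 598 nm was recorded.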
# [7] = system: Nanoluciferase (engineered Oplophorus gracilirostris luciferase); experiment: Primary Nanoluciferase (NLuc) qHTS assay for identification of artifact compounds. (AID 1845222);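 note: NLuc secreted into diluted conditioned medium of S16 cells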
# Method in brief: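 Using secreted nanoluciferase in S16 culture medium (0.22 um filtered, 1:55 dilution), compounds were preincubated 15 min at RT. Signal was generated with Nano-Glo reagent (1:100) over 5 min.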
# C33A = experiment: Primary qHTS to identify gynecologic anti-cancer compounds using libraries of approved drugs and bioactive compounds (AID 1345084); conditions: Gynecologic cancer cell panel viability, ATPlite luminescence, 48 h; series mostly up to 57.5 µM; note: nearly all actives have a fitted effect of over 55% in size; note: potency is the fitted concentration of half-maximal effect
# Method in brief: (§1)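 48 h compound exposure at 37 C, 5% CO2; five-point qHTS. ATPlite luminescence readout of cell ATP.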
# CASKI = experiment: as above; conditions: Gynecologic cancer cell panel viability, ATPlite luminescence, 48 h; series mostly up to 57.5 µM
# Method in brief: as §1
# Es-2 = experiment: as above; conditions: Gynecologic cancer cell panel viability, ATPlite luminescence, 48 h; series mostly up to 57.5 µM
# Method in brief: as §1
# HeLa = experiment: as above; conditions: Gynecologic cancer cell panel viability, ATPlite luminescence, 48 h; series mostly up to 57.5 µM
# Method in brief: as §1
# Hek293T = experiment: as above; conditions: Gynecologic cancer cell panel viability, ATPlite luminescence, 48 h, control line for the selectivity index; series mostly up to 57.5 µM
# Method in brief: as §1
# JEG-3 = experiment: as above; conditions: Gynecologic cancer cell panel viability, ATPlite luminescence, 48 h; series mostly up to 57.5 µM
# Method in brief: as §1
# OV90 = experiment: as above; conditions: Gynecologic cancer cell panel viability, ATPlite luminescence, 48 h; series mostly up to 57.5 µM
# Method in brief: as §1
# PA-1 = experiment: as above; conditions: Gynecologic cancer cell panel viability, ATPlite luminescence, 48 h; series mostly up to 57.5 µM
# Method in brief: as §1
# Tov-21-G = experiment: as above; conditions: Gynecologic cancer cell panel viability, ATPlite luminescence, 48 h; series mostly up to 57.5 µM
# Method in brief: as §1
# Tov112D = experiment: as above; conditions: Gynecologic cancer cell panel viability, ATPlite luminescence, 48 h; series mostly up to 57.5 µM
# Method in brief: as §1
# [8] = Primary qHTS for inhibitors of nuclear receptor binding SET domain protein 2 (NSD2) in an isogenic RCH-ACV NSD2 p.E1099K mutant (9B) (AID 1645876); note: potency is the fitted concentration of half-maximal effect; nearly all actives have a fitted effect of over 70% in size
# [9] = system: Zika virus NS2B-NS3 protease (unlinked complex); experiment: Primary screen GU Rhodamine qHTS for Zika virus inhibitors: Unlinked NS2B-NS3 protease assay (AID 1347159); note: nearly all actives have a fitted effect of over 60% in size
# Method in brief: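 A qHTS format was used, with compound concentrations ranging up to 114 microM. Each compound was preincubated with 25 nM NS2B-NS3 protease, and the substrate was then added at 1.5 microM. Curves were fitted with a 4-parameter Hill model.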
# [10] = Primary qHTS for inhibitors of nuclear receptor binding SET domain protein 2 (NSD2) in an RCH-ACV wild type WT cells (2C) (AID 1645877); note: potency is the fitted concentration of half-maximal effect; nearly all actives have a fitted effect of over 70% in size
# Glutathione peroxidase 1 (Homo sapiens), sequence (P07203 whole entry, looked up): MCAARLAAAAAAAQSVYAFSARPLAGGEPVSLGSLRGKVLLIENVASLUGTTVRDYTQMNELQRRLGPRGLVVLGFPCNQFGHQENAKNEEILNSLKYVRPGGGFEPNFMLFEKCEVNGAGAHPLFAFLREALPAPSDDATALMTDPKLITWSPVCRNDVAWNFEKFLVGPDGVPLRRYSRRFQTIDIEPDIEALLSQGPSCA
# Phospholipid hydroperoxide glutathione peroxidase GPX4 (Homo sapiens), sequence (P36969 whole entry, looked up): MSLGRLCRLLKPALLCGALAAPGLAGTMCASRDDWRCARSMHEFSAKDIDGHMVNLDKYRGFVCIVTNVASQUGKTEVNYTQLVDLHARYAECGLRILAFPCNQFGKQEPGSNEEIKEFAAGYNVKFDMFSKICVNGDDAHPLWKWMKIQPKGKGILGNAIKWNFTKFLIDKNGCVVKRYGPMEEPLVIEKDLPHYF
# Calcium and integrin-binding protein 1 (Homo sapiens), sequence (Q99828 whole entry, looked up): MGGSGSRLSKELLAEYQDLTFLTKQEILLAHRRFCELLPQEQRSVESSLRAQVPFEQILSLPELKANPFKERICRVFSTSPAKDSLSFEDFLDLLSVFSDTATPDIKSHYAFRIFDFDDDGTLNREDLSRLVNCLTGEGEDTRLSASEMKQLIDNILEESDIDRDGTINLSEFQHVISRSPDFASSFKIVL
SMILES,Potency [1],outcome [2],Potency [3],Potency [4],Potency [5],Potency [6],Potency [7],Potency (C33A),Potency (CASKI),Potency (Es-2),Potency (HeLa),Potency (Hek293T),Potency (JEG-3),Potency (OV90),Potency (PA-1),Potency (Tov-21-G),Potency (Tov112D),Potency [8],Potency [9],Potency [10]
COc1cc2ncnc(Oc3cccc(NC(=O)Nc4cc(C(C)(C)C(F)(F)F)on4)c3)c2cc1OC,inactive,inactive,inactive,inactive,inactive,inactive,inactive,inactive,inactive,inactive,inactive,inactive,inactive,inactive,inactive,inactive,inactive,–,–,–
CC(C)(C)c1ccc(-c2nc3ccccc3[nH]2)cc1,inactive,inactive,inactive,inactive,0.0294 µM (active),inactive,inactive,1.26 µM (active),1.12 µM (active),1.58 µM (active),2.24 µM (active),2.24 µM (active),1.78 µM (active),1.41 µM (active),1 µM (active),1.41 µM (active),3.98 µM (active),8.93 µM (active),–,–
COc1cc(N2CCOCC2)ccc1Nc1ncc(F)c(Nc2ccccc2NS(C)(=O)=O)n1,inactive,inactive,inactive,inactive,inactive,2.38 µM (active),inactive,–,–,inactive,–,–,–,–,–,–,–,8.17 µM (active),inactive,8.17 µM (active)
CC(=O)C1=C(O)C2c3c[nH]c4cccc(c34)CC2C(C)(C)N(C)C1=O (stereo not given),inactive,inactive,–,inactive,inactive,3.36 µM (active),–,–,–,–,inactive,inactive,inactive,inactive,–,inactive,inactive,18.3 µM (active),inactive,–
CC1CCC2C(C)(C)C(O)CCC2(C)C12Cc1c(O)cc3c(c1O2)CN(C(CCCN=C(N)N)C(=O)O)C3=O (stereo not given),inactive,inactive,inactive,inactive,inactive,inactive,inactive,inactive,inactive,inactive,inactive,–,inactive,inactive,–,inactive,–,–,inactive,8.93 µM (active)
O=C1c2c(O[C@@H]3O[C@H](CO)[C@@H](O)[C@H](O)[C@H]3O)cc(O)cc2OC1(O)Cc1ccc(O)cc1 (stereo not given in full),inactive,inactive,inactive,inactive,inactive,–,inactive,–,–,inactive,inactive,–,inactive,inactive,inactive,inactive,–,7.96 µM (active),inactive,4.47 µM (active)
Nc1nc(NCC2CCC(CNS(=O)(=O)c3cccc4ccccc34)CC2)nc2ccccc12 (stereo not given),inactive,inactive,inactive,inactive,inactive,inactive,inactive,inactive,inactive,inactive,inactive,inactive,inactive,–,inactive,inactive,–,4.09 µM (active),inactive,2.58 µM (active)
Cc1ccc(CCCO)c(NCc2ccc3nc(NCCCN4CCOCC4)n(Cc4nc(C)ccc4O)c3c2)c1,inactive,inactive,inactive,inactive,inactive,–,inactive,inactive,inactive,inactive,inactive,inactive,inactive,–,–,inactive,inactive,12.9 µM (active),inactive,11.5 µM (active)
C=C1C(=O)O[C@@H]2CC(C)=C([C@@H](C)CCCO)[C@@H](OC(=O)C(C)C)[C@H]12,inactive,inactive,inactive,inactive,inactive,14.7 µM (active),inactive,inactive,–,inactive,inactive,–,inactive,inactive,–,–,–,14.2 µM (active),–,14.2 µM (active)
C=C1[C@@H](C)[C@H]2[C@H](Cc3c[nH]c4ccccc34)NC(=O)[C@]23C(=O)/C=C/C(=O)[C@H](O)/C(C)=C\[C@@H](C)C/C=C/[C@H]3[C@@H]1O,inactive,inactive,inactive,inactive,inactive,inactive,inactive,inactive,inactive,inactive,–,inactive,inactive,inactive,inactive,–,inactive,3.99 µM (active),inactive,0.796 µM (active)
O=C(c1ccc(F)c(F)c1Nc1ccc(I)cc1F)N1CC(O)([C@@H]2CCCCN2)C1,inactive,inactive,–,–,inactive,inactive,inactive,–,–,–,inactive,–,inactive,–,inactive,–,–,14.8 µM (active),inactive,14.5 µM (active) and 14.8 µM (active)
Cc1cc(C)c(-c2csc(NC(=O)c3ccccc3)n2)c(C)c1,inactive,inactive,inactive,inactive,inactive,inactive,inactive,–,–,inactive,inactive,–,inactive,inactive,–,inactive,–,4.09 µM (active),inactive,4.09 µM (active)
CNc1cc(OC)c(C(=O)N[C@@H]2CCN(Cc3ccccc3)[C@@H]2C)cc1Cl,inactive,inactive,–,inactive,inactive,inactive,inactive,inactive,inactive,inactive,inactive,inactive,inactive,–,inactive,inactive,inactive,20.5 µM (active),inactive,–
